MCF10A rerep: induces DNA re-replication in MCF 10a normal breast cells; MCF 10A DNA re-replication, Hoechst nuclear intensity, 48 h; Potency, µM (highest dose often 46.1 µM), inactives show top-dose activity, positive = re-replication, actives largely listed as activators; actives 2.9% (n = 350,000); AID 624296; also: % of control where 0% means no effect; nearly all actives have a fitted effect of over 50% in size
SW480 rereplic: DNA re-replication induction in SW480 cells; SW480 DNA re-replication, Hoechst DNA content imaging, 48 h; Potency, µM (top dose mostly 46.1 µM), inactives show at the top dose re-replication activation, most hits filed as activators; actives 1.8% (n = 340,000); AID 624297; also: % of control where 0% means no effect; nearly all actives have a fitted effect of over 55% in size
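Image-based DNA-content assay: after two days of treatment, nuclei were labelled with the DNA dye Hoechst and imaged, and hits were compounds raising the count of nuclei showing high fluorescence intensity.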
PINK1 modulator: modulators of PINK1 expression. PINK1 immunofluorescence, high-content cytometry, 24 h. Potency, µM (doses to about 76.6 µM), without a hit: at the highest dose activation (PINK1 increase), hits mostly activators. actives 0.2% (n = 410,000); active = well fitted activation curve with a large enough effect; inconclusive = small, poorly fitted or top-dose-only effect; cell line not stated here; also: % of control where 0% means no effect; nearly all actives have a fitted effect of over 65% in size
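PINK1 protein level read as immunofluorescence by microplate cytometer in a fixed, stained stable cell line after 24 h exposure to five compound concentrations, with CCCP as control.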
KB-V1 cytotox: KB-V1 MDR subline cytotoxicity. KB-V1 MDR cells viability, CellTiter-Glo, 72 h. Potency, µM (doses to about 46.1 µM), most hits filed as cytotoxic. actives 3.4% (n = 400,000). AID 1347076; also: % is scaled to controls: 0 for no effect and ±100 for the full control effect; nearly all actives have a fitted effect of over 60% in size
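Readout: CellTiter-Glo luminescence, 10 min after addition. Cells: KB-V1 MDR subline, 72 h at 37 degrees C with compound. Analysis: corrected, normalized data fitted to concentration-effect curves.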
KB-3-1 cytotox: KB-3-1 parental cell cytotoxicity; KB-3-1 viability, CellTiter-Glo ATP luminescence, 72 h; Potency, µM (top dose mostly 46.1 µM), actives largely listed as cytotoxic; actives 1.4% (n = 400,000); AID 1347075; also: % is scaled to controls: 0 for no effect and ±100 for the full control effect; nearly all actives have a fitted effect of over 60% in size
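Cells are dispensed, compounds pinned in, plates held at 37 °C for 72 h, then CellTiter-Glo is added and luminescence read after 10 minutes. Cell line: parental KB-3-1 in phenol-red-free DMEM, 10% FBS.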
Starred values were filed as active, the others as inactive; i = inactive; ? = inconclusive; . = not tested or not shown; ! = not active in a repeat; [ ] = remark or other dose. This is a sample that favours compounds with a hit; in the whole collection about 6.7% have one here. Unless noted, calls follow the shape of the dose curve; as a rule, active = well fitted curve in the direction sought with a large enough effect; inconclusive = small, poorly fitted or top-dose-only effect, or another doubt; inactive = no such curve, though single readings can be large; an effect the other way counts as inactive or inconclusive. Potency is read from the fitted curve at half-maximal effect.

SMILES | MCF10A rerep | SW480 rereplic | PINK1 modulator | KB-V1 cytotox | KB-3-1 cytotox
Cc1ccc(NS(=O)(=O)c2ccc3c(c2)CCC(=O)N3)cc1Cl | . | . | . | i | i
CN1CCN(C(=O)c2cccc(-c3cnc4cnc(-c5ccccc5Oc5ccccc5)cn34)c2)CC1 | . | . | 0% | 7.3µM* | ?
O=C(O)c1ccc(CN2C[C@@H](CO)O[C@@H](n3cnc4c(NCc5ccc(F)cc5)ncnc43)C2)cc1 | . | . | 0% | i | i
CCN(CC)CCNC(=O)c1cnn(-c2nccc(-c3cc4ccccc4o3)n2)c1C | . | . | 0% | . | .
c1ccc(-c2ccc(-c3nc(-c4ccccn4)no3)cc2)cc1 | -1% | 1% | -2%[38.3 µM] | 8.2µM* | 13µM*
Cc1ccc2oc(-c3cccc(NC(=S)NC(=O)/C=C/c4ccco4)c3)nc2c1 | 9.2µM* | ? | 6% | ? | ?
Cc1ccc2nc(NC(=O)C3CCN(c4ncnc5sc(C)c(C)c45)CC3)sc2c1 | 23µM* | 23% | 15% | . | .
CCc1cccc2c(N=O)c(O)[nH]c12 | 3% | -5% | -3% | 16µM* | ?
Cc1ccc(S(=O)(=O)N2C[C@]3(O)C[C@@H]4C(=O)N(c5ccccc5)C(=O)[C@@H]4C[C@]3(OC(=O)NCC3CCCCC3)C2)cc1 | . | . | 0% | i | ?
O=C(NCc1ccccn1)C1CCCN(S(=O)(=O)c2cc(Cl)ccc2Cl)C1 (stereo not drawn) | 0.73µM* | ? | 1% | 0.73µM* | ?
COc1ccccc1CCn1c(=O)cnc2cncnc21 | . | . | 6% | . | .
CCSc1nc2c(c(=O)n(C)c(=O)n2C)n1Cc1ccc(Cl)cc1 | 5% | -10% | 1% | 13µM* | i
COC(=O)c1c(NC(=O)CSc2ncn[nH]2)sc(C)c1C | 7% | 0% | -1% | 21µM* | i
Cc1ccc(/C=N/Nc2nc(C(C)(C)C)cs2)o1 | 9.2µM* | -56% | ? | i | i
O=C(NCCN1CCOCC1)NC1(C(F)(F)F)Oc2ccc(Cl)cc2O1 (stereo not drawn) | 20% | 9% | -2% | ? | 4.6µM*
COc1cccc(-n2nnnc2SCC(=O)NCCc2ccccc2)c1 | -1% | -2% | 2% | i | i
O=C(c1ccc(Cn2c(=O)[nH]c3ccccc3c2=O)cc1)N1CCN(c2ccc(Cl)cc2)CC1 | 21% | 17% | -2% | 21µM* | ?
Cc1cccc(C(=O)Nc2ccccc2OCc2cc(=O)n3c(C)csc3n2)c1 | . | . | 0% | i | i
Cc1nn(CC(O)COc2ccc3c(c2)CCC3)c(C)c1Br (stereo not drawn) | 10% | -1% | 13% | ? | i
O=C(C1=C[C@@H](c2ccccc2)C[C@@H](OCc2ccc(CO)cc2)O1)N1CCN(Cc2ccc3c(c2)OCO3)CC1 | ? | ? | 1% | ? | 10µM*
CC(C)(C)c1ccc(OCc2ccc(C(=O)Nc3cccnc3)o2)cc1 | 23µM* | ? | 3% | ? | ?
CCOC(=O)c1c(NC(=O)COc2ncnc3ccccc23)sc(C(C)=O)c1C | ? | -2% | 1% | i | i
CC(=O)c1cc(C#N)c(SCCC(C)C)nc1C | 2% | 1% | 18%[38.3 µM] | i | i
CCOC(=O)C1C(=O)C(C(C)=O)C(=O)CC1CC(C)SCC (stereo not drawn) | -6% | -13% | . | 21µM* | i
O=C1/C(=C/c2ccc(O)cc2)COc2ccccc21 | ? | 18µM* | -2% | i | i
CCc1ccc(NC(=O)C2CCCN2S(=O)(=O)c2ccc3c(c2)CCCC(=O)N3)cc1 (stereo not drawn) | . | . | 0% | i | i
COc1ccc(C(CNC(=O)c2cccc(S(=O)(=O)N3CCCc4ccccc43)c2)N(C)C)cc1 (stereo not drawn) | 17% | ? | 2% | 2.3µM* | ?
CCN(CC(=O)Nc1c(F)cccc1F)C(=O)c1ccc2c(c1)OCO2 | 0% | 5% | 1% | i | i
Cc1cccc(CN2C(=O)N/C(=C/c3ccc(C)s3)C2=O)c1 | 7.3µM* | ? | 7% | 15µM* | 23µM*
COC(=O)[C@@]12C[C@@H](CC(=O)NCc3cccs3)C(=O)N(Cc3ccco3)C1=CCC(C)(C)C2 | . | . | . | ? | i

Compound activity as filed in PubChem.
